Compounds without any hit were thinned out: in the full panel of roughly 83,000, 20% have a hit.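 For each line, cells grew in 96-well plates with the test compound present at a single concentration for 48 hours.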 Unmarked numbers belong to inactive results. Active and inactive are the calls of the source. How the source made its calls: active means growth percent below 10; inactive means the rest.

Common to all, as to experiment: NCI-60 one-dose screen, 48 h (100 = growth as untreated, 0 = no growth, -100 = all killed)
What all share (details): 10 µM unless noted

In assay [1] the test system is NCI-H23 lung.
Assay [2] relates to NCI-H226 lung.
Assay [3] relates to NCI-H322M lung.
In assay [4] the test system is HOP-62 NSCLC.
For assay [5], the system named is NCI-H460 lung.
Assay [6] concerns HOP-92 NSCLC.
Assay [7] deals with NCI-H522 lung.
Assay [8] relates to A549/ATCC NSCLC.
For assay [9], the system named is 786-0 renal.
Assay [10] deals with COLO 205 colon.

Take `Cc1ccc2nc(CN(CCN(Cc3nc4ccc(C)cc4[nH]3)Cc3nc4ccc(C)cc4[nH]3)Cc3nc4ccc(C)cc4[nH]3)[nH]c2c1`: the growth in assay [1] was -57.3% (active); in [2] it was -97.1% (active); in [3], -95.7% (active); in assay [4], -93.3% (active); in assay [5], -94.8% (active); in assay [6], -80.7% (active). The growth in assay [7] is -86.4% (active); in assay [8], -89.1% (active); in [9], -97.3% (active); in [10] it was -93.4% (active).
`NC(=O)Nc1ccc2ncnc(Nc3cccc(O)c3)c2c1`: the growth in assay [1] is 100%; in [2], 102%; in assay [3] it was 83.5%; in assay [4] it was 92.8%; in [5], 108%; in [6], 78%. Moreover, the growth in [7] was 102%; in [8] it was 93.5%; in assay [9] it was 92.6%; in assay [10], 94.7%.
Turning to `Cc1nn(-c2ccc(Cl)cc2)c(=O)n1CCN1CCOCC1`, the growth in [1] is 64.5%; in assay [2], 79.4%; in assay [3] it was 92.3%; in [4] it was 33.8%; in [5] it was 41.7%; in [6], 30.1%. Further, the growth is 69% in assay [7], 56.4% in assay [8], 59.4% in assay [9] and 107% in [10].
For `COc1cccc(/C=N/N=C(N)N)c1`, the growth in [1] was 103%; in assay [2], 98.3%; in [3] it was 114%; in assay [4], 104%; in assay [5], 111%; in assay [6] it was 91.1%. Besides, the growth was 97.4% in assay [7], 102% in assay [8], 117% in assay [9] and 109% in [10].
As for `O=C(Nc1ccc(OS(=O)(=O)c2ccc(F)cc2)cc1)C12CC3CC(CC(C3)C1)C2`, the growth in assay [1] is 74.9%; in assay [2], 87.6%; in assay [3], 92.4%; in assay [4], 54.1%; in [5] it was 63.6%; in [6], 48.1%. The growth in [7] is 66%; in assay [8] it was 56.2%; in assay [9], 59.3%; in [10], 54.3%.
On to `O=c1[nH]cnc2nc[nH]c12`, for which the growth in assay [1] is 113%; in [2] it was 98.9%; in assay [3], 94.9%; in [4], 106%; in [5] it was 103%; in assay [6], 104%. Moreover, the growth in [7] is 99.2%; in assay [8], 105%; in [9], 114%; in [10], 112%.
In the case of `CCCCCc1c(C)[nH]c(/C=C2\N=C(c3ccc[nH]3)C=C2CC)c1C`, the growth in [1] is -81% (active); in [2], -92.3% (active); in assay [3], -90.2% (active); in assay [4], -72.2% (active); in assay [5], -73.3% (active); in assay [6], -91.8% (active). The growth in [7] is -88.8% (active); in assay [8], -86.4% (active); in [9], -93.6% (active); in assay [10], -87.7% (active).
As to `COc1ccc2[nH]c(C(=O)OCc3ccc4cccc(O)c4n3)cc2c1`, the growth in assay [1] is -3.84% (active); in assay [2] it was -68.1% (active); in assay [3], 62.7%; in assay [4] it was 35%; in [5], 7.31% (active); in assay [6] it was -78.2% (active). For the same compound, the growth in assay [7] was -66.9% (active); in assay [8], 21.2%; in [9] it was -76.1% (active); in [10], -69.1% (active).
In the case of `NC(=O)c1noc(C(=O)c2ccccc2)c1N`, the growth was 101% in assay [1]; 89.8% in assay [2]; 104% in [3]; 114% in assay [4]; 102% in assay [5]; 107% in [6]. Moreover, the growth in assay [7] was 80.4%; in assay [8], 89.1%; in assay [9], 97.9%; in assay [10] it was 111%.
In the case of `c1ccc(C(Nc2ccccn2)(c2ccccc2)c2ccccc2)cc1`, the growth in assay [1] was 74.6%; in assay [2] it was 72.6%; in [3] it was 64.8%; in assay [4], 99%; in assay [5] it was 79.9%; in [6] it was 4.44% (active). The growth in [7] was 70.7%; in assay [8] it was 65.9%; in assay [9] it was 81.4%; in [10], 90%.
On to `CCN(C(=O)Nc1cccc2ccccc12)c1ccccc1`, for which the growth in assay [1] is 98.3%; in [2] it was 98.1%; in [3] it was 102%; in [4], 93.6%; in assay [5], 115%; in assay [6] it was 96.3%. The growth is 100% in assay [7], 98.7% in assay [8], 106% in assay [9] and 105% in assay [10].
Regarding `Cc1nc2ccc(Nc3nc(N4CCOCC4)nc(N4CCN(C)CC4)n3)cc2n1Cc1ccccc1`, the growth was 92% in assay [1]; 95.8% in assay [2]; 76.1% in assay [3]; 86.6% in assay [4]; 97.8% in [5]; 64.5% in [6]. In addition, the growth in [7] is 93.2%; in assay [8], 85.1%; in assay [9], 72.8%; in assay [10], 73.2%.
`CCN(CC)CCCC(C)Nc1cnc(C(=O)Nc2ccc(Cl)c3cccnc23)cn1` (stereo not given): the growth in assay [1] was 80.4%; in assay [2], 39.1%; in [3], 35.3%; in assay [4], 43%; in assay [5], 3.47% (active); in [6], 38.8%. In addition, the growth was 4.41% (active) in [7], 23.4% in [8], -44.2% (active) in assay [9] and -66.7% (active) in assay [10].

For the origin of these results see PubChem BioAssay (NCI).
